Experimental data: the supplement of paper PMC11732987, “Enantioselective OTUD7B fragment discovery through chemoproteomics screening and high-throughput optimisation” (Communications Chemistry, 2025)

Key:
Experiment in all cases: log2 ratio of Biotin-Ahx-Ub-VS probe labelling (fragment/DMSO); higher = less target engagement (more negative = stronger competition), active = hit call of the paper (q ≤ 0.05, log2 ratio ≤ -1)
Settings in all cases: compound concentration: 200 uM; treatment time: 3 h
USP42 = target: T1, USP42 (UniProt Q9H9J4)
T1 sequence (whole entry): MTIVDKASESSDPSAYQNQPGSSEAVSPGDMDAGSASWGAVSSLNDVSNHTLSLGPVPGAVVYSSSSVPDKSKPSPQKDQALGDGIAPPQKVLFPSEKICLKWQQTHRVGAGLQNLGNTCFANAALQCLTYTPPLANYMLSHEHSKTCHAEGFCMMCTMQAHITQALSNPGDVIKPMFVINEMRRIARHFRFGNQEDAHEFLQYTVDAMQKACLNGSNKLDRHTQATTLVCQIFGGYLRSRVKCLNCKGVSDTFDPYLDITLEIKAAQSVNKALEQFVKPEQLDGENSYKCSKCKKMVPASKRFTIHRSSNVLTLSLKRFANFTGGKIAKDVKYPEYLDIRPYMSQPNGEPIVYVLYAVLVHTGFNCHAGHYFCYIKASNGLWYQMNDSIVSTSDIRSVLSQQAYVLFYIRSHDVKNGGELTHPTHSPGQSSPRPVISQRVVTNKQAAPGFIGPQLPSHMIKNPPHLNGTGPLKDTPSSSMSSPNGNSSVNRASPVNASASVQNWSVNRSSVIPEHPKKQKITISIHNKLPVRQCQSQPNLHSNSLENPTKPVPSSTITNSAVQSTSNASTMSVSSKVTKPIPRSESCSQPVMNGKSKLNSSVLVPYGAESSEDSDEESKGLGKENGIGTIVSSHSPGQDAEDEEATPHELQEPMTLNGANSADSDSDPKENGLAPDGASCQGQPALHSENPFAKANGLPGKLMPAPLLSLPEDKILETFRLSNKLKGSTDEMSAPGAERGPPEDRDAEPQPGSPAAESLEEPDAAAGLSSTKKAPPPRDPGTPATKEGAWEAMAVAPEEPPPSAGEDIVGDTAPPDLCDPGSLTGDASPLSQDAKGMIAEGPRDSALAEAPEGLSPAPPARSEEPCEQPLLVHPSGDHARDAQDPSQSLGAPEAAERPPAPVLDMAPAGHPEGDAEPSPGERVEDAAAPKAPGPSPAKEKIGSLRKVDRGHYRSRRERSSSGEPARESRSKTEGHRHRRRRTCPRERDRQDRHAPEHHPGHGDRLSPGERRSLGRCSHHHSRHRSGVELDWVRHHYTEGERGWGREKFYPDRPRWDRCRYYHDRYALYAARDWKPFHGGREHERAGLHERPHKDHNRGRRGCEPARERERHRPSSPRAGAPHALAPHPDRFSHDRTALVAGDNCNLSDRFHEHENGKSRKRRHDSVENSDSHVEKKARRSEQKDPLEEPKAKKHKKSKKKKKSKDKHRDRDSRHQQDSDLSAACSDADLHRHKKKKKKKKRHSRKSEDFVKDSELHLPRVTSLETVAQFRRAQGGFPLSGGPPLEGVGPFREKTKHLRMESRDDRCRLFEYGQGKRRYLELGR
Procedure, shortened: (§1)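 HEK293T lysate, 495 µg per sample in Tris/CHAPS/IGEPAL buffer with protease inhibitors, was treated in triplicate with fragment at 200 µM or vehicle for 3 h and then with Biotin-Ahx-Ub-VS at 0.5 µM final for 1 h. Labelled DUBs were NeutrAvidin-enriched, digested with LysC and trypsin, and run by diaPASEF LC-MS/MS. Spectronaut label-free quantities were global-median-normalised, and values are average log2 fragment/vehicle ratios by unpaired t-test on proteins with ≥2 unique peptides.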

USP46 = USP46 (UniProt P62068)
Procedure, shortened: as §1

USP47 = target: T2, USP47 (UniProt Q96K76)
T2 sequence (whole entry): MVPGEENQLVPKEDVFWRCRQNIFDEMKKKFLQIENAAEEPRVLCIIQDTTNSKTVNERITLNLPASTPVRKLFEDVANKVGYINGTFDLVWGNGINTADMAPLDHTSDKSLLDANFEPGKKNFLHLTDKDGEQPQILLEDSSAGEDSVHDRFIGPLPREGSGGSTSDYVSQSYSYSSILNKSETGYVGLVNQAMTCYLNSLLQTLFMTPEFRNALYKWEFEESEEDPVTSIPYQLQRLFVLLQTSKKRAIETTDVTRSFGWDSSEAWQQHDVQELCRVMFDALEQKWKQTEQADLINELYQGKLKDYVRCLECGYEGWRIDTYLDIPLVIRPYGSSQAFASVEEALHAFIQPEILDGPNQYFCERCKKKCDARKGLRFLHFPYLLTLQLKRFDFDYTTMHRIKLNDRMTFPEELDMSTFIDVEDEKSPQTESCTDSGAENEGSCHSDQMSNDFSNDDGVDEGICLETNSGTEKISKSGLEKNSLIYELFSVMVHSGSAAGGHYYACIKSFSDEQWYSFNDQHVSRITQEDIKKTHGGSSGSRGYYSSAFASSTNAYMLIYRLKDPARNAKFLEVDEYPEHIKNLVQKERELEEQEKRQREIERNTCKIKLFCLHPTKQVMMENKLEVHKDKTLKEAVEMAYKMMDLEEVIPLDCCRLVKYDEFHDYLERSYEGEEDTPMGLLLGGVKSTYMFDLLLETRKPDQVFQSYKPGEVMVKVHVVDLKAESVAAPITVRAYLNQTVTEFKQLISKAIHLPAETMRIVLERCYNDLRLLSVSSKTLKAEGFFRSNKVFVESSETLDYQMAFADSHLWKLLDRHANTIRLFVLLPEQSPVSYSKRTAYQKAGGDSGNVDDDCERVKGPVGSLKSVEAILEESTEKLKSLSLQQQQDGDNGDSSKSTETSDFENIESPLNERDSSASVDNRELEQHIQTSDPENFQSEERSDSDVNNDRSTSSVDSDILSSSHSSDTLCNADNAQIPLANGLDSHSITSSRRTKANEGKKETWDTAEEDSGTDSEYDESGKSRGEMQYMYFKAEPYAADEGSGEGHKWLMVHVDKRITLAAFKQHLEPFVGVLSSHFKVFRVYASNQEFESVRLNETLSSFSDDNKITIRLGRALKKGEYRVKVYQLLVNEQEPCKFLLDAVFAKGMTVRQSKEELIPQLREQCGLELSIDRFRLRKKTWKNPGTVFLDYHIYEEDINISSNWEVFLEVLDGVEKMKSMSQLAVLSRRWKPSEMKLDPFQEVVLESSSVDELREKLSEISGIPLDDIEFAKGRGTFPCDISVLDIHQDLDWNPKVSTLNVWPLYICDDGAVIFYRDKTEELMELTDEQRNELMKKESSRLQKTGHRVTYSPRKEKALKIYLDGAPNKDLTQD
Procedure, shortened: as §1

USP48 = target: T3, USP48 (UniProt Q86UV5)
T3 sequence (whole entry): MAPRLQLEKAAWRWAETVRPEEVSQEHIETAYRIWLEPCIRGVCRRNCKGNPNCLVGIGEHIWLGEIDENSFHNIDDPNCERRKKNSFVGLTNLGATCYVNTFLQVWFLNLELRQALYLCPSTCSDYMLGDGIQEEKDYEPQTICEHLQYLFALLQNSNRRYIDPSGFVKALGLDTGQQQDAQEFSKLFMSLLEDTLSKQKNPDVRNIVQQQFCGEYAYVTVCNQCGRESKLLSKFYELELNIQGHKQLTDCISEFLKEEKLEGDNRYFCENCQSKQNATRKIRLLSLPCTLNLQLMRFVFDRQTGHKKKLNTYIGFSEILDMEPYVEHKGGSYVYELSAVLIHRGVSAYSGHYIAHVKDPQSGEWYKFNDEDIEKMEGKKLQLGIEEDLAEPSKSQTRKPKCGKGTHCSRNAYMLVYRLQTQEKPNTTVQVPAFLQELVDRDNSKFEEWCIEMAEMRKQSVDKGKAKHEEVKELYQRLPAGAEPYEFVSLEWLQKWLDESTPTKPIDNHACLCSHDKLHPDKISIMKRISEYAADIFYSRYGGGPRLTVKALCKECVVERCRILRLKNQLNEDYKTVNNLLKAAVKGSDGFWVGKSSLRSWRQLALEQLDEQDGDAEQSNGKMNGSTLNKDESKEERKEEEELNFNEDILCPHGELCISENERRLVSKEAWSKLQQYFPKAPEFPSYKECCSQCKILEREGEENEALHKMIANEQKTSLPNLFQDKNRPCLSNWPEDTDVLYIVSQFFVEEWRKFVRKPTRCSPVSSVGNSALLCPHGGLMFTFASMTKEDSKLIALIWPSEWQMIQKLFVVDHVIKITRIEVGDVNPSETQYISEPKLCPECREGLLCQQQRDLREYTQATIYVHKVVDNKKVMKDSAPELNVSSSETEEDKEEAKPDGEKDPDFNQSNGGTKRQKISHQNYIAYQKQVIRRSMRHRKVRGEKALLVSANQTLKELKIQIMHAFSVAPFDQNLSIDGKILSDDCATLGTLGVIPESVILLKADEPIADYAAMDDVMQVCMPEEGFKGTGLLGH
Procedure, shortened: as §1

USP5 = target: T4, USP5 (UniProt P45974)
T4 sequence (whole entry): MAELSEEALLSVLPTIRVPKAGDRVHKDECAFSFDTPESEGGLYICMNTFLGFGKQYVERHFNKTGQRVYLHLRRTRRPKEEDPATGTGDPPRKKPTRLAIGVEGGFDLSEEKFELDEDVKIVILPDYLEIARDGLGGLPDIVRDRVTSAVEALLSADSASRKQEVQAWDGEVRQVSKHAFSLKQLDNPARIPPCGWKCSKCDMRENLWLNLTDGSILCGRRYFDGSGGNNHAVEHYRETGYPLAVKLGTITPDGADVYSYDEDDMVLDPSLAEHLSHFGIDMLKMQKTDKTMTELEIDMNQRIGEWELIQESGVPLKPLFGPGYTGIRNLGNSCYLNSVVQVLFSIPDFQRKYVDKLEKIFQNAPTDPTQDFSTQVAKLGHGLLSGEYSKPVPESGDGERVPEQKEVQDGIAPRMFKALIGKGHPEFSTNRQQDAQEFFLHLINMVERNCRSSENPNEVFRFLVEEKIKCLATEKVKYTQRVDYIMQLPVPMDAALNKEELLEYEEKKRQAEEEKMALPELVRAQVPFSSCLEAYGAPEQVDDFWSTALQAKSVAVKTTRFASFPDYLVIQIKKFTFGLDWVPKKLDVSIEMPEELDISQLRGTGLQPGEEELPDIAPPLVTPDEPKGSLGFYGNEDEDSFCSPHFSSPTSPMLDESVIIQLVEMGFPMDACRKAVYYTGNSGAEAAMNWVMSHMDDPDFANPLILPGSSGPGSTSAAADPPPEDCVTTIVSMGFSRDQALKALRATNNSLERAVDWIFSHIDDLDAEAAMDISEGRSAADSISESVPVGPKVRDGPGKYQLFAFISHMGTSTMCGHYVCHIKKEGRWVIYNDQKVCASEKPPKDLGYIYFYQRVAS
Procedure, shortened: as §1

USP54 = USP54 (UniProt Q70EL1)
Procedure, shortened: as §1

USP7 = USP7 (UniProt Q93009)
Procedure, shortened: as §1

USP8 = target: T5, USP8 (UniProt P40818)
T5 sequence (whole entry): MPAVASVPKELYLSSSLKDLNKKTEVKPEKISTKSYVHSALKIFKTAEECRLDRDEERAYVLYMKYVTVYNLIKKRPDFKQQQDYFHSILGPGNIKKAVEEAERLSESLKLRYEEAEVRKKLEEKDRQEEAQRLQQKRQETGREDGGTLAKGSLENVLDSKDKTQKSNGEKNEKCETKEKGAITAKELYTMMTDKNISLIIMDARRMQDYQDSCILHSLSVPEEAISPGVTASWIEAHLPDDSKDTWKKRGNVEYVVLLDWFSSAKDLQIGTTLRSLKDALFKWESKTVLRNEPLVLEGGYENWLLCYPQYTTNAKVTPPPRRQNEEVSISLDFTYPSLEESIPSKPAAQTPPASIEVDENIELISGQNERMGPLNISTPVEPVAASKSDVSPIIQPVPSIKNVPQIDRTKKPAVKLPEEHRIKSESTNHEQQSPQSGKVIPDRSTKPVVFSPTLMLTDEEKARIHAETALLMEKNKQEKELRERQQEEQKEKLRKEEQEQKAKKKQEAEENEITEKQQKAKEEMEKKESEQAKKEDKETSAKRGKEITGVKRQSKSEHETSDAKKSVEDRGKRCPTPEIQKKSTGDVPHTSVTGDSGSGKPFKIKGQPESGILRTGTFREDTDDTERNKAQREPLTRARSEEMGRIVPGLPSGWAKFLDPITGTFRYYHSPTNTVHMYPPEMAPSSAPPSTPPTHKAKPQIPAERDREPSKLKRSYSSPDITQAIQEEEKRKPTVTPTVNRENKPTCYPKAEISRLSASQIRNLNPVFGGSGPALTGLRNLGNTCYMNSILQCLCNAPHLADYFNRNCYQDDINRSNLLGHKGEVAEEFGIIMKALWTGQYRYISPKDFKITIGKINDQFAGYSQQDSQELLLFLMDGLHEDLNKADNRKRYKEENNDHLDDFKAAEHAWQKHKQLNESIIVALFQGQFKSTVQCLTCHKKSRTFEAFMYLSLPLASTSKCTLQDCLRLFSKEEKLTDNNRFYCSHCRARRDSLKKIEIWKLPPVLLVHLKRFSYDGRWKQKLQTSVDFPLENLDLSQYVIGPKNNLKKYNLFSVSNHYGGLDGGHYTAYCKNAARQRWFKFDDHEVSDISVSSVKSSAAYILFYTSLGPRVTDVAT
Procedure, shortened: as §1

USP9X = USP9X (UniProt Q93008)
Procedure, shortened: as §1

UniProt O00487 = target: UniProt O00487
Procedure, shortened: as §1

Measured: log2 ratio of Biotin-Ahx-Ub-VS probe labelling

Sequence of USP7 (Q93009 whole entry, looked up): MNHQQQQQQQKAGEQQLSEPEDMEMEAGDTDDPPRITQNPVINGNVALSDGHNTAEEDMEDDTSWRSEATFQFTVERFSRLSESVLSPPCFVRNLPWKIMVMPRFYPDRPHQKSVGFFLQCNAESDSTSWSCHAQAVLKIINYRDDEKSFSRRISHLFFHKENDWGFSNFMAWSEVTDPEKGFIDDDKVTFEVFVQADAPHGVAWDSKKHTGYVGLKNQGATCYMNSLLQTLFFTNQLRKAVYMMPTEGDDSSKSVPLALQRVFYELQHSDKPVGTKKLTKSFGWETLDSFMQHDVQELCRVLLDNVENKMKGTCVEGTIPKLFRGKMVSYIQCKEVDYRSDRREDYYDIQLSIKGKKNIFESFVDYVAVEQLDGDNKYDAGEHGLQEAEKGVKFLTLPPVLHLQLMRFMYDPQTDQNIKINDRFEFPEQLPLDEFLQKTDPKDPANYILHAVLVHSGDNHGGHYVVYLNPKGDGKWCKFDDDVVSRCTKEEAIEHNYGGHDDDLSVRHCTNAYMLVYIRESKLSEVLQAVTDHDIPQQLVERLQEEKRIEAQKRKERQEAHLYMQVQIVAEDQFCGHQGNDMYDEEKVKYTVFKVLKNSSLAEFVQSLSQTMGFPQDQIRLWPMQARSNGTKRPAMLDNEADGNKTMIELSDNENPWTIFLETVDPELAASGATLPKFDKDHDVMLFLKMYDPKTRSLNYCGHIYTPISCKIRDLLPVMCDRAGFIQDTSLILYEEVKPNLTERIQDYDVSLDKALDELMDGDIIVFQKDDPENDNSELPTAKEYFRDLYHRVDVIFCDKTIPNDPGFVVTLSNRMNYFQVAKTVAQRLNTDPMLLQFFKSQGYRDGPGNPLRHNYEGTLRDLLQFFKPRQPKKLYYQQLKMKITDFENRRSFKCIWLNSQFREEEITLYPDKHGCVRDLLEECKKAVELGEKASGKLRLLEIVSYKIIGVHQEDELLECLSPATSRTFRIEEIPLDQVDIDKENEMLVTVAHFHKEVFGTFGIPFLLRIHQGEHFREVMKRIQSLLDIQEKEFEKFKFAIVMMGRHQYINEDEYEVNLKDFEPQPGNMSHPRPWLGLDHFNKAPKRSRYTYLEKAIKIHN
Sequence of USP46 (P62068 whole entry): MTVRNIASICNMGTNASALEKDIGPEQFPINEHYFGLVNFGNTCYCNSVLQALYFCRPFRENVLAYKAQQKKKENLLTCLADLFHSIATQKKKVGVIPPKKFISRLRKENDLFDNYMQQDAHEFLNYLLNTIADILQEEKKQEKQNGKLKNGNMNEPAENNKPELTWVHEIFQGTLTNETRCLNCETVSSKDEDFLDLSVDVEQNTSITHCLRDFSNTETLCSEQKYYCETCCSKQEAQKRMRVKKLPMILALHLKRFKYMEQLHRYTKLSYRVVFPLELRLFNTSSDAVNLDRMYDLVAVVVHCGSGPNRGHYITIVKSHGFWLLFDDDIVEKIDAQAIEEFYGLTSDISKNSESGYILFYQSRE
Sequence of USP54 (Q70EL1 whole entry): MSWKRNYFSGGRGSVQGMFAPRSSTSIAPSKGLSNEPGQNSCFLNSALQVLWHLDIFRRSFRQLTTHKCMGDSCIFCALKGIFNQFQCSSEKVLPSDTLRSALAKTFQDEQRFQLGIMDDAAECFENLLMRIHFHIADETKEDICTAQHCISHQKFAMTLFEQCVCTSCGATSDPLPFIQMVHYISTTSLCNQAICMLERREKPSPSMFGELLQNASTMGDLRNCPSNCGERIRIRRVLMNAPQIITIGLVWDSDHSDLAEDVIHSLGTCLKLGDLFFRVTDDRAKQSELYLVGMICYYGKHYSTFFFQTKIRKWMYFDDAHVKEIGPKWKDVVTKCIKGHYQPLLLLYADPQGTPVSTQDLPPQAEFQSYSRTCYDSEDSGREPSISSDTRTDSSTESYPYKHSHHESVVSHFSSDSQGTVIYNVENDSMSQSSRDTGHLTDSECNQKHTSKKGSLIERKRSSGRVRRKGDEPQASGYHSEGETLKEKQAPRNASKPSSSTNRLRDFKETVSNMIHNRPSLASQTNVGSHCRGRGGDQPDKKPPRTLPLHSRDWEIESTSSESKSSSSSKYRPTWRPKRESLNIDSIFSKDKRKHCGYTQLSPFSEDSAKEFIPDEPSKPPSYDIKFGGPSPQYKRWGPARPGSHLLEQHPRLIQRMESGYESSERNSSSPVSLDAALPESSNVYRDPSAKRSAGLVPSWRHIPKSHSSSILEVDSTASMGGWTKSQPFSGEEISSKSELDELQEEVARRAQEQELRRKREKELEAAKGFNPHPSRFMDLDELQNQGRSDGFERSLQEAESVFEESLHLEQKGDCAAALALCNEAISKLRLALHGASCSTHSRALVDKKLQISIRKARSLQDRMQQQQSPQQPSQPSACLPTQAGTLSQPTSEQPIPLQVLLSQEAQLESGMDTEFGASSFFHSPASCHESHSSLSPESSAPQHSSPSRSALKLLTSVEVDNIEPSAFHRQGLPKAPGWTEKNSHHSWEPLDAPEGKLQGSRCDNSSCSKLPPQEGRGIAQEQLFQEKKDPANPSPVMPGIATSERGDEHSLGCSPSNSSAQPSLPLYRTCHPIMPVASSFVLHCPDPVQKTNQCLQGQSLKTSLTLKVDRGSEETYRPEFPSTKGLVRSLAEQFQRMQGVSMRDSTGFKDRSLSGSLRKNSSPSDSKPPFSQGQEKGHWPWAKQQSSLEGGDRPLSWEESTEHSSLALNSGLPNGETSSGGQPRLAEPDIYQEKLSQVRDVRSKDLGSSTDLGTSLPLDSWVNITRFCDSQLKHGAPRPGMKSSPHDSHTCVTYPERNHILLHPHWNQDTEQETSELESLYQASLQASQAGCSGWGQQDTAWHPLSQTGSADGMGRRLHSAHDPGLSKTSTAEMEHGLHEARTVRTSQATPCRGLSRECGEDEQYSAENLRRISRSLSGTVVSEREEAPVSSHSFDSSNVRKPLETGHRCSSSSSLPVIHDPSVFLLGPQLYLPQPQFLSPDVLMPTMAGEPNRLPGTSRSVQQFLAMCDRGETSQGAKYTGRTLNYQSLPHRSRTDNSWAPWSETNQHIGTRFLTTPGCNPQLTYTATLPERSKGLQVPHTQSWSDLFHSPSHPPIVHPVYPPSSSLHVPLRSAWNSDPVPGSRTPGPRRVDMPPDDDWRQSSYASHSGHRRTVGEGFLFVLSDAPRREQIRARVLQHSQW
Sequence of UniProt O00487 (O00487 whole entry): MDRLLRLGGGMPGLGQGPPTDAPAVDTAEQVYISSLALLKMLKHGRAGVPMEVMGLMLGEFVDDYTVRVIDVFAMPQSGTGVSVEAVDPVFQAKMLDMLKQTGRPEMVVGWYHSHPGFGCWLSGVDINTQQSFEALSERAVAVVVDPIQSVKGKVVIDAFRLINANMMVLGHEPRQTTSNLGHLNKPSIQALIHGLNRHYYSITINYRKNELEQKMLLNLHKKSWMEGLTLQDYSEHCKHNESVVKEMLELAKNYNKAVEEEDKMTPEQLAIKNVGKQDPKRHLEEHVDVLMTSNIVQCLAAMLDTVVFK

Cc1ccc(C)c(NC(=O)CCl)c1
inactive: USP42 0.248 | USP46 -0.456 | USP47 -0.823 | USP48 -0.558 | USP5 -0.353 | USP54 -0.00643 | USP7 -0.537 | USP8 -0.263 | USP9X -0.374 | UniProt O00487 -0.102
